The test system of assay [1] is Human papillomavirus type 1a protein E7 (residues 44-93). Put plainly: HPV1a E7 fragment binders on microarrays, primary screen, biochemical, small-molecule microarray, residues 44-93, 635 nm fluorescence (AID 1108).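 Note: E7 fragment applied at 1 µg/mL in TBST for 1 h at 4 C; score combines spot fluorescence with its signal to noise ratio.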 As to conditions: small-molecule microarray binding, fluorescence 635 nm; higher = more signal.
A short description of assay [2]: modulators of HCV replicon luciferase signal, primary screen, HCV replication inhibitor project, Huh7 cells, luciferase reporter (AID 1109).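 Note: huh7 hepatoma cells harbouring a luciferase neomycin HCV replicon reporter; luciferase luminescence as measure of HCV replicon replication; test concentration not given here.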 As to conditions: 48 h, higher = more signal. (A replicon is a self-replicating genome or part of one, used to study replication in cells.)
The target of assay [3] is Left-right determination factor 2 (Homo sapiens) (UniProt O00292). Put plainly: LEFTY2 binders on small-molecule microarrays, primary screen, biochemical, small-molecule microarray, 635 nm fluorescence scan (AID 1110). As to conditions: LEFTY2 binding, higher = more signal.
Chain of Left-right determination factor 2 (Homo sapiens) (O00292 whole entry, looked up): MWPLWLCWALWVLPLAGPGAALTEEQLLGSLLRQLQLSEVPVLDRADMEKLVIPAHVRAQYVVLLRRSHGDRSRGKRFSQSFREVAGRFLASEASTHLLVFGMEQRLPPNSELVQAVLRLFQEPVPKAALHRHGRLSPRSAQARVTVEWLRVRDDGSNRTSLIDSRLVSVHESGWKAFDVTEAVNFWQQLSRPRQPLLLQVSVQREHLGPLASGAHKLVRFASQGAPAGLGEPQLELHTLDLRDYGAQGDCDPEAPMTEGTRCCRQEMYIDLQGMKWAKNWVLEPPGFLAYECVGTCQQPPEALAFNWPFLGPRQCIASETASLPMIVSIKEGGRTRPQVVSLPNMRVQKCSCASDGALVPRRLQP
The target of assay [4] is Calmodulin-1 (Homo sapiens) (UniProt P0DP23). In words: CALM1 binders on microarrays, EGTA buffer, profiling panel, biochemical, small-molecule microarray, Cy5-labelled CALM1 (AID 1111).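 Note: labelled calmodulin applied in Tris saline Tween buffer holding calcium plus EGTA and DTT.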 As to conditions: Cy5-CALM1 binding fluorescence, higher = more signal.
Assay [5] has the same target. Put plainly: calcium-bound CALM1 binders on microarrays, profiling panel, artefact control for SMM control-protein annotation, biochemical, small-molecule microarray, Cy5-labelled CALM1, plus calcium (AID 1112).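 Note: score merges spot fluorescence with signal to noise from triplicate slides.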 As to conditions: Cy5-CALM1 binding fluorescence, higher = more signal.
Assay [6] can be described thus: small-molecule microarray binders of probe aWnt5a, primary screen, biochemical, biotinylated probe, 635/667 nm fluorescence (AID 1113).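 Note: score merges 667 nm fluorescence intensity with signal-to-noise per printed feature.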 As to conditions: higher = more signal.
Assay [7] is described as follows: small-molecule microarray binders of probe aShh, primary screen, biochemical, biotinylated probe, 635/667 nm fluorescence (AID 1114).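 Note: probe is biotin-labelled aShh protein from a stem cell growth factor screen; measures binding of labelled protein to compounds printed on the slide; score merges feature fluorescence at 667 nm with signal-to-noise.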 As to conditions: higher = more signal.
Assay [8] in a line: small-molecule microarray binders of probe aNog, primary screen, biochemical, biotinylated probe, 635/667 nm fluorescence (AID 1115).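 Note: probe is biotinylated aNog protein used at 0.15 µg/mL for 1 h at 4 C; z-score combines 667 nm fluorescence of each spot with its signal to noise.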 As to conditions: higher = more signal.
In assay [9] the target is Torsin-1A-interacting protein 1 (Homo sapiens) (UniProt Q5JTV8). In words: LAP1 binders from COS7 cell lysate, primary screen, small-molecule microarray, 635/667 nm fluorescence (AID 1116). As to conditions: COS7-hLAP1 lysate binding, 635 nm fluorescence, higher = more signal.
Chain of Torsin-1A-interacting protein 1 (Homo sapiens) (Q5JTV8 whole entry, looked up): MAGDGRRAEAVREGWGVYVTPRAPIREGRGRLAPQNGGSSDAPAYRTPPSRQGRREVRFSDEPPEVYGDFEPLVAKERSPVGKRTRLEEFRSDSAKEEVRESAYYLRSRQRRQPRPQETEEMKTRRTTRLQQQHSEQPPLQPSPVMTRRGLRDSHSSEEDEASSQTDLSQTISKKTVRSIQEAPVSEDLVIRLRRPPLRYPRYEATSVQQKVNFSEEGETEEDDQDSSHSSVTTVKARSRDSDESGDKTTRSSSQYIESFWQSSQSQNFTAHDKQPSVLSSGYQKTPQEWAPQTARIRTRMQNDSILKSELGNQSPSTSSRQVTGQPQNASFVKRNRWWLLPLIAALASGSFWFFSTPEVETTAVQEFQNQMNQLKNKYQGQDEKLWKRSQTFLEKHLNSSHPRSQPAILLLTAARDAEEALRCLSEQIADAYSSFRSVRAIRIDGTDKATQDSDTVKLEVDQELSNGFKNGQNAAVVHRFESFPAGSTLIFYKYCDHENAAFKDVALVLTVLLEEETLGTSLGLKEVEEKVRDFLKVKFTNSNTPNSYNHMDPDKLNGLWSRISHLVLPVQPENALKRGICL
Assay [10] addresses Alpha-bungarotoxin (Bungarus multicinctus) (UniProt P60615). Put plainly: alpha-bungarotoxin binders on microarray, profiling panel, artefact control for SMM control protein annotation, biochemical, small-molecule microarray, Alexa647 label, 635/667 nm fluorescence (AID 1117). As to conditions: alpha-BTX-A647 binding fluorescence, higher = more signal.

Chain of Alpha-bungarotoxin (Bungarus multicinctus) (P60615 whole entry, looked up): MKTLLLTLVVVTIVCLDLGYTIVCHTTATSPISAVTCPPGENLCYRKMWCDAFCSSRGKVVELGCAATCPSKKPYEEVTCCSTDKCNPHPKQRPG

Turning to `C[C@@H]1CC[C@H]2C(=O)N3CCC[C@H]3C(=O)N2[C@H]1c1ccc(Br)cc1`, the composite z-score in assay [1] is 0.175; in assay [3], 0.267; in [4], -0.243; in assay [5] it was -0.558; in assay [6] it was -0.212; in [7], -0.0769. Moreover, the composite z-score in [8] was -0.307; in [9] it was 0.324; in assay [10] it was -0.179. In addition, the z-score in [2] amounted to 0.673.

Consider `C=CC[C@]1(C(=O)O)N=C(c2ccc(OCCCO)cc2)O[C@H]1c1ccccc1N=[N+]=[N-]`, for which the composite z-score in assay [1] was -0.914; in [3] it was -0.753; in assay [4], 1.74; in assay [5], 0.768; in assay [6], 0.055; in [7], -0.0243. For the same compound, the composite z-score in [8] was -0.0069; in assay [9] it was 1.45; in assay [10] it was 0.0298. For the same compound, the z-score in assay [2] is 1.65.

Turning to `CO[C@H]1O[C@H](CO)[C@@H](OC(=O)Nc2ccccc2)[C@H](OC(=O)Nc2ccc3c(c2)OCO3)[C@@H]1OC(=O)Nc1ccc2c(c1)OCO2`, the composite z-score is 1.32 in [1]; -0.244 in assay [3]; 1.92 in assay [4]; -0.819 in assay [5]; -0.0944 in [6]; 0.151 in assay [7]. Moreover, the composite z-score in assay [8] came to 0.038; in [9], 1.99; in [10], 0.361. Further, in assay [2], the z-score is -0.245.

Take `O=C1NC(=O)C2C1C=CC(C(O)C=Cc1ccc([N+](=O)[O-])cc1)N2Nc1ccccn1` (stereo not given): the composite z-score was -0.581 in [1]; 0.909 in [3]; -0.438 in assay [4]; -0.544 in assay [5]; -0.14 in [6]; 0.265 in assay [7]. Besides, the figures for the composite z-score in assay [8], in [9] and in assay [10] were -0.142, 1.45 and 0.224, respectively. Besides, in assay [2], the z-score is 0.807.

In the case of `Cc1ccc(N2C(=O)c3ccccc3[C@](C)(C(=O)O)[C@@H]2c2ccc(CO)cc2)nc1`, the composite z-score is -2.5 in assay [1]; -1.64 in assay [3]; 0.202 in assay [4]; 0.823 in [5]; -0.304 in [6]; 0.608 in [7]. Besides, the results for the composite z-score in assay [8], in assay [9] and in assay [10] were -0.459, -0.415 and -0.666, respectively. The compound also yielded a z-score in assay [2] of 0.0767.

Consider `O=C1O[C@@H](c2ccccc2)[C@@H](c2ccccc2)N2[C@@H](c3ccccc3OCCO)[C@]3(C(=O)Nc4ccc(C#CC5=CCCCC5)cc43)[C@@H](C(=O)O)[C@H]12`, for which the composite z-score in assay [1] is 0.799; in assay [3] it was 0.0802; in assay [4] it was 1.7; in assay [5], 0.957; in assay [6], -0.0539; in [7], 0.13. Besides, the values for the composite z-score in assay [8], in [9] and in [10] were 0.0014, 0.612 and 1.77, respectively. Further, in [2], the z-score was -2.28.

As to `CCCCO[C@H]1C[C@H]2C(Br)=C[C@@]1(CO)C(=O)[C@]21CO1`, the composite z-score is -0.122 in assay [1]; 0.456 in assay [3]; -0.795 in assay [4]; -1.33 in assay [5]; -0.146 in [6]; -0.123 in assay [7]. Besides, the results for the composite z-score in [8], in assay [9] and in assay [10] were -0.278, -0.242 and -0.755, respectively. In assay [2], this compound came in with a z-score of -1.46.

As to `CC1CC/C=C\[C@H]2OC34C=CCN(Cn5nnc6ccccc65)C(=O)[C@H]3N(C(C)CO)C(=O)[C@@H]4C2C(=O)O1` (stereo not given in full), the composite z-score in assay [1] was -0.132; in assay [3], -0.371; in [4] it was -0.45; in [5], -0.223; in assay [6], -0.184; in assay [7], -0.123. In addition, the composite z-score is 0.34 in [8], 0.413 in assay [9] and -0.465 in assay [10]. Moreover, the z-score in [2] is -0.276.

For `CO[C@H]1COC(=O)CC=C[C@H](C)COC(=O)[C@@H](OCc2ccccc2)C=C[C@@H]1C`, the composite z-score in assay [1] was -0.217; in [3] it was 1.5; in assay [4], -1.51; in assay [5], -2.68; in assay [6] it was -0.286; in assay [7], -0.283. In addition, the composite z-score was -0.424 in [8], 0.237 in assay [9] and -0.74 in [10]. The same compound returned a z-score in assay [2] of 0.165.

For `C=C(COC)/C(=C/C[C@@H](OC(=O)c1ccncc1)c1ccc(OCCO)cc1)c1cc(C(=O)OC)ccc1OC`, the composite z-score in [1] is 0.355; in assay [3] it was -0.428; in [4], 0.947; in assay [5], -0.777; in assay [6] it was -0.175; in assay [7], -0.0146. In addition, the composite z-score stood at 0.475 in [8], 1.45 in [9] and 2.04 in assay [10]. This compound gave a z-score in assay [2] of -1.63.

As to `COc1cc(Cc2cc3c(c(CCc4ccccc4)n2)[Si](C(C)C)(C(C)C)OC3)cc(OC)c1OC`, the composite z-score in assay [1] was -0.0207; in assay [3], 0.131; in assay [4] it was -0.358; in assay [5], -0.182; in [6] it was -0.156; in [7] it was 0.0796. Further, the values for the composite z-score in assay [8], in assay [9] and in assay [10] were -0.158, -0.214 and -0.044, respectively. The z-score in assay [2] was -2.14.

For `COC(=O)[C@H]1[C@@H]2COc3ccccc3[C@H]2N[C@H]1C(=O)OC`, the composite z-score in [1] was -0.339; in assay [3] it was 0.362; in assay [4], 0.623; in assay [5] it was -0.266; in [6], -0.0161; in assay [7], -0.0626. Besides, the composite z-score in [8] was -0.223; in [9], 0.0767; in assay [10] it was 0.854. In assay [2], this compound came in with a z-score of -0.591.

As to `O=C(NCc1ccccc1)[C@@]1(Cc2ccccc2)COC(c2ccc(OCCCO)cc2)=N1`, the composite z-score was 1.4 in [1]; -0.702 in assay [3]; 0.588 in [4]; 0.687 in assay [5]; -0.128 in assay [6]; -0.0337 in assay [7]. In addition, the composite z-score came out at 0.597 in [8], 1.57 in assay [9] and 1.71 in assay [10]. The z-score in assay [2] is -3.29.

`O=[N+]([O-])c1ccc(C[n+]2ccc3ccc(O)cc3c2)o1`: the composite z-score is -0.0611 in [1]; -0.0338 in assay [3]; 1.01 in assay [4]; 0.287 in assay [5]; -0.0435 in assay [6]; 0.673 in assay [7]. The composite z-score in assay [8] is -0.206; in assay [9] it was -0.314; in assay [10], 2.53. This compound also showed a z-score in [2] of -0.95.

With `CO[C@H]1COC(=O)CC=C[C@@H](C)COC(=O)[C@@H](C)NC(=O)CC=C[C@@H]1C`, the composite z-score in [1] is -0.291; in assay [3], 1.6; in assay [4] it was -3.42; in [5], -3.57; in assay [6], -0.307; in [7], 0.238. Also, the composite z-score is -0.139 in assay [8], -0.229 in [9] and -0.706 in assay [10]. The same compound showed a z-score in assay [2] of 0.325.

Take `Cc1ccc(S(=O)(=O)N2[C@@H](c3ccccc3)C(C(=O)O)=CC[C@H]2c2ccccc2)cc1`: the composite z-score in assay [1] is 0.433; in [3], -0.363; in assay [4] it was 0.526; in assay [5], 0.355; in assay [6] it was 0.0317; in assay [7], -0.0709. Besides, the composite z-score in assay [8] is 0.109; in assay [9], -0.701; in [10], 0.317. The compound also returned a z-score in assay [2] of 0.498.

In the case of `C=CCNC(=O)[C@@H]1[C@H]2C(=O)O[C@H](c3ccccc3)[C@H](c3ccccc3)N2[C@H](c2ccc(OCCO)cc2)[C@@]12C(=O)N(C(=O)OCCOC)c1ccc(C#CC3(O)CCCCCC3)cc12`, the composite z-score in assay [1] was 0.692; in [3], 0.507; in [4], 1.82; in assay [5] it was 1.11; in assay [6], 0.0267; in [7], 0.293. Further, the composite z-score was found to be 0.166 in [8], 1.2 in [9] and 1.97 in assay [10]. Moreover, the z-score in [2] was -2.29.

As for `COC(=O)c1c(CC[C@@H](CO)NC(=O)N[C@H](Cn2cc(-c3cncn3C)nn2)C(C)C)oc(C(C)=O)c1C(=O)OC`, the composite z-score in assay [1] is 0.873; in assay [3], 0.332; in assay [4], -0.055; in assay [5], -0.333; in assay [6], -0.1; in assay [7], -0.2. For the same compound, the composite z-score is 0.0668 in [8], 0.542 in assay [9] and -0.115 in assay [10]. Moreover, the z-score in assay [2] stood at 0.0688.
